These results are taken from PubChem BioAssay AID488969 (Vanderbilt High Throughput Screening Facility, 2010).

Over roughly 110,000 compounds, “z-score” has its median near -0.1; the highest 2% begin near 2. This excerpt belongs to a sample that is enriched for the highest values. Activity calls are given as the source filed them.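 The calls were made as follows: active = z-score in the third read window above 3 or below -3; inactive = the rest.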

Chain of Metabotropic glutamate receptor 8 (Rattus norvegicus) (P70579 whole entry, looked up): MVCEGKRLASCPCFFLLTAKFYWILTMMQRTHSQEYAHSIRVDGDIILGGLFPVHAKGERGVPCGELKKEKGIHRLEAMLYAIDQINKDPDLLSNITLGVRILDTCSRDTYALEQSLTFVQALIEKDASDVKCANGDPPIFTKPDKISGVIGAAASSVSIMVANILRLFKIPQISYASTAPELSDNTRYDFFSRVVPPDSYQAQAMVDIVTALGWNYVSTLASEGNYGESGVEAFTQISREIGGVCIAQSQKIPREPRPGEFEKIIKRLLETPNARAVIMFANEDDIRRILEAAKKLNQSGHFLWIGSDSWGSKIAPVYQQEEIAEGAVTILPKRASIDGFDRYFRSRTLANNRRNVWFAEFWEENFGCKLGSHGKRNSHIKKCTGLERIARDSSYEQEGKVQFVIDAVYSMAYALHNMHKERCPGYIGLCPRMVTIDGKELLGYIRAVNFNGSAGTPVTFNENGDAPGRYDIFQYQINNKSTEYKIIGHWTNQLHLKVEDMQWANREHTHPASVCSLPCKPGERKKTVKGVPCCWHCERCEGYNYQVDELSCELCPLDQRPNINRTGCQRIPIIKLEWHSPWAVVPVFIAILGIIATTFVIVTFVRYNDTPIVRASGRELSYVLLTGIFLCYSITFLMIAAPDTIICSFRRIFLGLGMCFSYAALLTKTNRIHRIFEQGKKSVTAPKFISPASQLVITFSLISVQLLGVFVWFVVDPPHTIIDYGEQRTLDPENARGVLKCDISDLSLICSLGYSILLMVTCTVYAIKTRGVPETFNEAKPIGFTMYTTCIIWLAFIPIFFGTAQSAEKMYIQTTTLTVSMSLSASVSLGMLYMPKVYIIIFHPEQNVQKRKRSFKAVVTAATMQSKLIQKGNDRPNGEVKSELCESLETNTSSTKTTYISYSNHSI

This assay concerns the target Metabotropic glutamate receptor 8 (Rattus norvegicus) (UniProt P70579). Description: rat mGluR8 modulators via GIRK flux, primary screen, cell-based, thallium flux, HTS (AID 488969). The note with it: HEK293 rat mGluR8, GIRK (G protein-gated inwardly rectifying potassium channel) thallium flux, FluoZin2; at 10 µM; stronger effect = higher value; submaximal glutamate (EC20) added with thallium.
For `CC1Cc2ccccc2N1C(=O)CSc1ccccc1` (stereo not drawn), the z-score stood at -0.501.

`CC(Oc1ccc(Cl)cc1Cl)C(=O)N/N=C1\CCCc2ccccc21` (stereo not drawn) registered a z-score of 0.0705.

Turning to `NS(=O)(=O)c1ccc(CCN2C(=O)/C(=C\c3ccc(Cl)cc3)SC2=S)cc1`, the z-score was 0.283.

Regarding `O=C(NC1CC1)c1cc2c(s1)-c1ccccc1OC2`, the z-score is -0.272.

`Cc1ccc(-n2nnnc2-c2ccco2)cc1` gave a z-score of -0.111.

The compound `Cc1cc(=O)[nH]c(-n2nc(C)c(Oc3ccccc3O)c2C)n1` gave a z-score of -0.0623.

For the compound `CCOC(=O)C1CCN(C(=O)NC23CC4CC(CC(C4)C2)C3)CC1`, the z-score is 3.31 (active).

The compound `CCCCNC(=O)CCn1c(=O)c2ccccc2n(Cc2ccc(F)cc2)c1=O` came in with a z-score of -0.407.

`C=CC(=O)Nc1ccc(Br)cc1`: the z-score is 0.0392.

In turn, `CC1Cc2ccccc2N1C(=O)COC(=O)Cn1cnc2ccccc2c1=O` (stereo not drawn) gave a z-score of -0.55.

As to `FC(F)Sc1ccc(NC(=S)NCC2CCCCC2)cc1`, the z-score is -0.233.

The compound `CCCCOC(=O)c1ccc(NC(=O)/C=C/c2cccs2)cc1` had a z-score of -0.063.

`CCOC(=O)C1=C(CSc2nc(-c3ccccc3)ccc2C#N)OC(N)=C(C#N)C1c1cccnc1` (stereo not drawn) came in with a z-score of -0.107.

With `CCOC(=O)C1=C(CNCc2ccccc2Cl)NC(=O)NC1c1ccc2c(c1)OCO2` (stereo not drawn), the z-score was determined as 0.278.

The compound `CCOC(=O)/C(=C/c1ccc(OC)cc1)NC(=O)c1ccco1` showed a z-score of -0.186.

In the case of `COC(=O)c1c(C)[nH]c(C(=O)OCC(=O)NCC(C)C)c1C`, the z-score was found to be -0.00108.

Regarding `Cc1cccc(N=C2NC(=O)CS2)c1`, the z-score stood at 0.297.

Turning to `Cc1ccc2nc(N3C(=O)C(O)=C(C(=O)c4ccco4)C3c3cccs3)sc2c1` (stereo not drawn), the z-score was -1.09.

On to `C=CCC(NCc1ccco1)c1ccc(OC)cc1OC` (stereo not drawn), for which the z-score came out at -0.246.

`N#CCCN(Cc1cccnc1)C(=O)Nc1ccccc1` had a z-score of -0.271.

In turn, `CCOC(=O)c1c(C)n(C)c2ccc(O)c(CN(C)C)c12` registered a z-score of 2.

Take `O=C(COc1ccccc1)N1CCc2ccccc21`: the z-score was -0.0743.

For the compound `CC(NC(=O)COc1ccc(/C=N/NC(=O)C(=O)Nc2ccccc2Br)cc1)c1ccccc1` (stereo not drawn), the z-score is 0.00853.

In turn, `COc1ccc(S(=O)(=O)N(Cc2ccccc2)Cc2nc3ccccc3c(=O)[nH]2)cc1` displayed a z-score of -0.148.

As to `CC(/C=N/NC(=O)c1c(Br)cnn1C)=C\c1ccccc1`, the z-score was 3.16 (active).

As for `O=C(Nc1cccc(Cl)c1)N(Cc1nc2ccccc2c(=O)[nH]1)C1CCCC1`, the z-score is -0.529.

`CCOc1ccc(NC(=O)C23CC4CC(C2)CC(c2ccccc2)(C4)C3)cc1` registered a z-score of -0.381.

The compound `Fc1ccc(C(c2nnnn2Cc2ccco2)N2CCN(C3CCCCC3)CC2)cc1` (stereo not drawn) yielded a z-score of 2.31.

With `O=c1c(-c2ccc(Cl)cc2)[n+]([O-])c2ccccc2n1O`, the z-score is 14 (active).

`COc1ccccc1NC(=O)c1cc(Cl)ccc1NC(=O)c1ccco1` showed a z-score of 0.52.

Compound `CCCOc1ccc(C2(C(=O)O)CCCC2)cc1` showed a z-score of 0.219.

The compound `COc1ccccc1C(=O)Nc1ccc(S(=O)(=O)N2CCc3ccccc32)cc1` yielded a z-score of 0.187.

On to `COc1ccc(NC(=O)Nc2ncn(Cc3cccc(C(F)(F)F)c3)n2)cc1OC`, for which the z-score was 0.0572.

As for `COc1ccc([N+](=O)[O-])cc1NC(=O)C(C)Sc1ccc(C)cc1` (stereo not drawn), the z-score amounted to -0.545.

`Cc1ccnc(NC(=O)CCC(=O)N(CC(=O)NC2CCCCC2)c2cccc(C)c2C)c1` showed a z-score of -0.622.

`Cc1ccc(CSc2nc3ccncc3[nH]2)cc1` returned a z-score of 2.46.

Compound `O=C(CC(c1ccco1)C1CCCCC1=O)c1ccccc1` (stereo not drawn) displayed a z-score of -0.656.

Take `CC(=O)/C(=N\Nc1ccccc1)Sc1nnc(-c2ccccc2)n1-c1ccccc1`: the z-score was -0.24.

As to `Cc1cccc(C(=O)NC(=S)NNC(=O)c2cccs2)c1`, the z-score is 5.42 (active).

`O=C(NCc1nc2ccccc2[nH]1)c1ccc(Cl)c(S(=O)(=O)N2CCCC2)c1`: the z-score was determined as -0.297.

`COc1cccc(C(=O)Nc2ccccc2N2CCOCC2)c1` registered a z-score of 0.0601.

Regarding `COc1ccc2nc(N3C(=O)/C(=C/c4ccc(Cl)cc4)NC3=S)sc2c1`, the z-score was 6.84 (active).

`CCOC(=O)C1CCN(C(=O)c2cccc(Cl)c2)CC1` registered a z-score of 0.0552.

In turn, `CN(C)CCCNc1oc(-c2ccc(Cl)cc2)nc1C#N` had a z-score of 1.35.

In turn, `COc1ccc(C(C)=O)cc1COC(=O)Cc1n[nH]c(=O)c2ccccc12` returned a z-score of -0.504.

The compound `Cc1nc(NC(=O)c2ccccc2)sc1-c1csc(NCc2ccco2)n1` showed a z-score of 0.00275.

As to `CC(=O)N1CCN(S(=O)(=O)c2ccc(S(=O)(=O)NCC(C)C)cc2)CC1`, the z-score is -0.0339.

`CN(C)CCNC(=O)c1cc2c(=O)n(C)c3ccccc3c2n1C` registered a z-score of 0.703.

On to `CCOC(=O)C1CCN(C(=O)C23CC4CC(CC(C4)C2)C3)CC1`, for which the z-score was 0.212.

`O=C(N1CCN(c2ccccc2)CC1)C12CC3CC(CC(C3)C1)C2` had a z-score of -0.202.

In turn, `O=C(NC(=S)Nc1ccccc1N1CCOCC1)c1ccc(-c2cc(Cl)ccc2Cl)o1` came in with a z-score of 0.0698.

Turning to `CC(c1ccc(F)cc1)n1c(-c2ccc3ccccc3n2)n[nH]c1=S` (stereo not drawn), the z-score is 6.84 (active).

As for `O=c1c2c(nc3c(-c4cccc5ccccc45)c[nH]n13)CCC2`, the z-score is -0.52.

For the compound `CCOC(=O)c1sc(/N=C/c2c(C)[nH]n(-c3ccccc3)c2=O)c(C#N)c1C`, the z-score is -0.156.

`CC(NC(=O)c1ccccc1NC(=O)CSc1nnnn1C)c1ccccc1` (stereo not drawn) had a z-score of 2.05.

Regarding `O=S(=O)(c1ccc(Cl)cc1)N1CCN(C(=S)Nc2ccc(F)c(Cl)c2)CC1`, the z-score was 0.862.

Compound `Cc1ccc(CNC(=O)c2ccc3c(=O)n(CCCN4CCCC4=O)c(=S)[nH]c3c2)cc1` yielded a z-score of -0.167.

In turn, `CC1(C)CC(c2csc(N)n2)CCO1` (stereo not drawn) registered a z-score of 0.945.
